This is an account of results in PubChem BioAssay (NCATS).

Records with an inconclusive call do not appear. A call without a number means that no potency is given here. Calls of active or inactive are those of the source. The call rests on the fitted dose curve; in most records, active means well fitted inhibition curve with a large enough effect; inconclusive means small, poorly fitted or top-dose-only effect; inactive means no such curve, though single readings can be large or run the other way.
Potency means the concentration at half of the fitted maximal effect.

This assay is described as follows: NS1 protein of Zika virus - qHTS assay to identify small molecule inhibitors in human HEK 293 cells (AID 1347053). Further: nearly all actives have a fitted effect of over 55% in size. The conditions noted are these: HEK293 ZIKV MR766 infection, NS1 TR-FRET, 24 h; series mostly up to 46.1 µM. In a few lines: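 TR-FRET signal from two anti-ZIKV NS1 antibodies quantified NS1 in HEK 293 cells 24 h after MR766 infection at MOI = 0.5; compounds were added 1 h before virus. Uninfected cells and infected cells defined the NS1 normalization range.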
Regarding `CN1CCN(c2cc(C(=O)Nc3ccc4c(c3)-c3c(c(C(N)=O)nn3-c3ccc(F)cc3)CC4)c(Cl)cn2)CC1`, the Potency was 26.4 µM (active).
Regarding `CS(=O)(=O)c1ccc(-c2cnc(N)c(C(=O)Nc3ccccc3)n2)cc1`, the Potency entry was “inactive”.
As for `CN(C)CC(C)(C)CNc1nn2c(-c3ccccc3)nnc2cc1C1CCC1`, the Potency entry is “inactive”.
Take `CC(=O)Nc1nc(C)c(-c2ccc(Cl)c(S(=O)(=O)NCCO)c2)s1`: the Potency result was “inactive”.
`CNC(=O)c1cc(Oc2ccc(NC(=O)Nc3cc(C(C)(C)C)nn3-c3ccc4ncccc4c3)c(F)c2)ccn1`: the Potency entry is “inactive”.
Turning to `Cn1c(CNc2ccc(C(=N)N)cc2)nc2cc(C(=O)N(CCC(=O)O)c3ccccn3)ccc21`, the Potency result was “inactive”.
On to `CNC(=O)c1ccc(N2C(=S)N(c3cnc(C#N)c(C(F)(F)F)c3)C(=O)C23CCC3)cc1F`, for which the Potency result is “inactive”.
Take `CC(C)(C)c1cnc(CSc2cnc(NC(=O)C3CCNCC3)s2)o1`: the Potency is 1.32 µM (active).
For the molecule `C=C1C(=CC=C2CCC[C@]3(C)[C@@H]([C@H](C)C=C[C@H](C)C(C)C)CC[C@@H]23)C[C@@H](O)C[C@@H]1O`, the Potency entry was “inactive”.
Take `O=C(Nc1nc2cccc(-c3ccc(CN4CCS(=O)(=O)CC4)cc3)n2n1)C1CC1`: the Potency result is “inactive”.
In the case of `O=C(O)C1(Cc2cccc(Nc3nccs3)n2)CCC(Oc2cccc(Cl)c2F)CC1` (stereo unspecified), the Potency result is “inactive”.
`Nc1nccc(Oc2ccc(NC(=O)c3c[nH]cc(-c4ccc(F)cc4)c3=O)cc2F)c1Cl`: the Potency entry was “inactive”.
For the molecule `Clc1ccc2ncc(-c3cccc(NC4CNC4)n3)n2c1`, the Potency result is “inactive”.
As for `O=c1[nH]nc(Sc2ncc([N+](=O)[O-])s2)n1-c1ccc2c(c1)OCCO2`, the Potency is 9.35 µM (active).
In the case of `CC(C)Nc1cc(C(F)(F)F)cc2nc(NC(=O)c3cccnc3)nn12` it was “inactive”; in that of `O=C(O)CCCc1c[nH]c2ccccc12`, “inactive”.
Consider `C=C1C(=CC=C2CCCC3(C)[C@@H]([C@H](C)C=CC=CC(O)(CC)CC)CC[C@@H]23)C[C@@H](O)C[C@@H]1O` (stereo partly specified), for which the Potency result is “inactive”.
Consider `CCCCCCCCCC(=O)N[C@@H](Cc1c[nH]c2ccccc12)C(=O)N[C@H](CC(N)=O)C(=O)N[C@@H](CC(=O)O)C(=O)N[C@@H]1C(=O)NCC(=O)N[C@@H](CCCN)C(=O)N[C@@H](CC(=O)O)C(=O)N[C@H](C)C(=O)N[C@@H](CC(=O)O)C(=O)NCC(=O)N[C@H](CO)C(=O)N[C@@H]([C@@H](C)CC(=O)O)C(=O)N[C@@H](CC(=O)c2ccccc2N)C(=O)O[C@@H]1C`, for which the Potency entry is “inactive”.
The value for `Cc1ccc(CN2CCNCC2)cc1NC(=O)CNc1ccc(F)c(F)c1` was “inactive”; that for `CN(C1CCc2c(c3ccccc3n2CC(=O)O)C1)S(=O)(=O)c1ccc(F)cc1` (stereo unspecified) was “inactive”; that for `Cc1c(Cn2c(C)nc3c(C(=O)O)cc(N4CCOCC4)cc32)cccc1C(F)(F)F` was “inactive”.
`CCNC(=O)Nc1ccc2ncc(Nc3ccc(C)cc3)nc2n1`: the Potency result is “inactive”.
With `CN(C)c1nc(Cc2ccc(NC(=O)c3ccc4ccccc4c3)cc2)nc(Cl)c1CC(=O)O`, the Potency entry was “inactive”.
Consider `COC(=O)Nc1ccc(-c2nc(N3CCOCC3)c3cnn(C4CCN(Cc5cccnc5)CC4)c3n2)cc1`, for which the Potency is 16.6 µM (active).
Turning to `CC(C)(C)c1cc(C(C)(C)C)c(NC(=O)c2c[nH]c3ccccc3c2=O)cc1O`, the Potency entry is “inactive”.
Consider `Cc1cc(Nc2cc(N3CCN(C)CC3)nc(C=Cc3ccccc3)n2)n[nH]1`, for which the Potency is 21.5 µM (active).
